Screening data as filed in PubChem BioAssay.
A selection: hits, their analogues and other compounds. The true share with any hit is near 2.9%.
ADAM17 inh: inhibits human ADAM17; P78536; recombinant ADAM17, EDANS/DABCYL FRET peptide cleavage; inhibition, % at 6.95 µM; 370,000 tested, 0.83% active;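 active means inhibition above the mean of compounds lying between control limits plus 3 SD, set per campaign, cut at about 8.5% in these data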;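 further: 0% = DMSO-only wells as the low control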
PLCb3 inh: blocks human PLC-beta3 enzyme activity | Purified PLC-beta3, fluorogenic substrate, fluorescence | 370,000 tested, 0.18% active | inhibition, % at 12.2 µM; in the data active means inhibition above about 11%;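 further: 0% = median of compound wells on plate and 100% = full blocker control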
ADAM10 inh: inhibitors of human ADAM10; recombinant ADAM10, EDANS/DABCYL FRET peptide cleavage, 3 h; inhibition, % at 7 µM; 370,000 tested, 0.62% active; AID 720582;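 active means inhibition above a per-campaign cutoff equal to the mean of compounds falling between control-based bounds plus 3 SD, cut at about 20% in these data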;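 further: 0% = DMSO wells while the 100% control is not disclosed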
proKLK7 act: proKLK7 (human) activation, primary screen | P49862 | activation, % at 7 µM | 370,000 tested, 0.9% active | purified proKLK7, EDANS-DABCYL substrate fluorescence; 100% is mature enzyme control, 0% vehicle;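 active means activation above the mean of all tested compounds plus 3 SD, computed per campaign excluding outliers beyond control limits, cut at about 13% in these data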
Target sequence (P49862 whole entry, looked up): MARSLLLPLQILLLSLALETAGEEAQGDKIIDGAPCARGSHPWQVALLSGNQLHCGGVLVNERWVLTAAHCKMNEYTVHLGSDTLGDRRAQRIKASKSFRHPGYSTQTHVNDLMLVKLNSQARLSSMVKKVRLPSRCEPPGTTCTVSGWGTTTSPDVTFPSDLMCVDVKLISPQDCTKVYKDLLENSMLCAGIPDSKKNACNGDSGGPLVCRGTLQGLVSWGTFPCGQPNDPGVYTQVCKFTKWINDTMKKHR
PLC-gamma1 inh: blocks human PLC-gamma1 enzyme activity; 370,000 tested, 0.84% active; P19174; purified PLC-gamma1, fluorogenic substrate, fluorescence; AID 720700; inhibition, % at 12.2 µM; in the data active means inhibition above about 9.5%
ADAM10 confirm: human ADAM10 inhibition, confirmation | shares compounds with ADAM10 inh | ADAM10 QFRET peptide cleavage, EDANS fluorescence | inhibition, % at 6.95 µM | 2,100 tested, 1% active | AID 743208;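 active means inhibition above about 20% chosen separately for each screening run, limit read from the data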;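 further: 0% = DMSO wells and 100% = marimastat wells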
ADAM17 counter: inhibits human ADAM17 in ADAM10 exosite counter-screen; shares compounds with ADAM10 inh; ADAM17 QFRET peptide cleavage, EDANS fluorescence; inhibition, % at 6.95 µM; 2,100 tested, 0.5% active; AID 743214;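 active means mean triplicate inhibition above the solvent-only control wells' mean plus 3 SD, cut at about 12% in these data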;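 further: 0% = DMSO wells and 100% = marimastat wells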
Starred values were filed as active, the others as inactive.

Screening COc1cc2cc(C(=O)NC(C)c3cccc4ccccc34)c(N)nc2cc1OC (stereo not given) returned ADAM17 inh inactive, PLCb3 inh inactive, ADAM10 inh inactive, proKLK7 act -75 and PLC-gamma1 inh inactive.
`Cc1ccc(S(=O)(=O)N2CCN(C(=O)c3cccn3C)CC2)cc1` gave ADAM17 inh -2, PLCb3 inh -3, ADAM10 inh -5, proKLK7 act 0 and PLC-gamma1 inh 0.
For O=S1(=O)c2ccccc2-c2c(nnn2Cc2ccccc2)CN1C1CC1 the results were ADAM17 inh 0, PLCb3 inh 1, ADAM10 inh 3, proKLK7 act 0 and PLC-gamma1 inh 1.
For CC1(C)O[C@@H]2C[C@H]3[C@@H]4CCC5=CC(=O)C=C[C@]5(C)[C@@]4(F)[C@@H](O)C[C@]3(C)[C@]2(C(=O)CO)O1 the results were ADAM17 inh 2, PLCb3 inh 2, ADAM10 inh 1, proKLK7 act 1 and PLC-gamma1 inh 3.
O=C(CS(=O)(=O)c1ccccc1)NCc1ccccc1 was read as ADAM17 inh -2, PLCb3 inh -21, ADAM10 inh 3, proKLK7 act 1 and PLC-gamma1 inh 0.
Screening O=C(NCCCn1ccnc1)C(=O)NCC1OCCCN1S(=O)(=O)c1ccccc1 (stereo not given) returned ADAM17 inh -3, PLCb3 inh 2, ADAM10 inh 1, proKLK7 act 0 and PLC-gamma1 inh 1.
Oc1ccccc1-c1cc(-c2cccc(F)c2)n[nH]1 was read as ADAM17 inh 5, PLCb3 inh 0, ADAM10 inh 21*, proKLK7 act 0, PLC-gamma1 inh 5, ADAM10 confirm 4 and ADAM17 counter 1.
Screening CCCc1nc2sc3c(c2c(=O)n1N)CCC3 returned ADAM17 inh -2, PLCb3 inh 1, ADAM10 inh -8, proKLK7 act -1 and PLC-gamma1 inh 1.
Screening COc1cc(Br)cc(CNc2ccc(F)c([N+](=O)[O-])c2)c1O returned ADAM17 inh 6, PLCb3 inh -2, ADAM10 inh 20*, proKLK7 act 0, PLC-gamma1 inh 0, ADAM10 confirm 4 and ADAM17 counter 1.
Screening COc1cc(CNn2c(C)n[nH]c2=S)cc(Cl)c1OCc1ccccc1 returned ADAM17 inh 5, PLCb3 inh 2, ADAM10 inh 28*, proKLK7 act 0, PLC-gamma1 inh 8, ADAM10 confirm -1 and ADAM17 counter 0.
`Cn1c(=O)c2c(ncn2Cc2ccccc2)n(C)c1=O` gave ADAM17 inh -1, PLCb3 inh 3, ADAM10 inh 6, proKLK7 act 0 and PLC-gamma1 inh 1.
CC(C)N1C(=O)C(Cc2nc3ccccc3c(=O)n2-c2ccccc2)c2ccccc21 (stereo not given) was read as ADAM17 inh 2, PLCb3 inh 0, ADAM10 inh 86*, proKLK7 act 0, PLC-gamma1 inh -3, ADAM10 confirm 3 and ADAM17 counter 1.
For Cc1nn(CCCC(=O)Nc2cc(Oc3ccc(F)cc3)cc([N+](=O)[O-])c2)c(C)c1[N+](=O)[O-] the results were ADAM17 inh 6, PLCb3 inh 0, ADAM10 inh 26*, proKLK7 act 0, PLC-gamma1 inh 1, ADAM10 confirm 5 and ADAM17 counter 2.
`CCN(C)c1nc(C)nc2c1nnn2Cc1ccccc1` gave ADAM17 inh 0, PLCb3 inh -1, ADAM10 inh -2, proKLK7 act 0 and PLC-gamma1 inh 0.
`Cc1ccc(C(=O)COC(=O)c2cccc(NC(=O)c3ccc([N+](=O)[O-])cc3[N+](=O)[O-])c2)cc1` gave ADAM17 inh 4, PLCb3 inh 4, ADAM10 inh 25*, proKLK7 act -1, PLC-gamma1 inh 2, ADAM10 confirm 6 and ADAM17 counter 1.
`CC(Nc1nc(-c2ccc(F)cc2)cs1)c1nc2cc(Cl)c(N3CCCCC3)cc2n1CCCO` (stereo not given) gave ADAM17 inh 4, PLCb3 inh -61, ADAM10 inh 42*, proKLK7 act 1, PLC-gamma1 inh -36, ADAM10 confirm 4 and ADAM17 counter 2.
